The values that follow come from the supplement of paper PMC12808144.

Where a name gives a salt, the structure may show the parent alone.

This experiment relates to NHEM-hTERT. The experiment is described as follows: cell viability relative to DMSO control (fraction of DMSO control); higher = less cytotoxic, active = 0.5 or less. As to conditions: 1 µM; 120 h. In short, it runs like this:
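Patient-derived Mel-DCC-11, its resistant subline Mel-DCC-11-R (alone and with 8 µM of its selecting drug) and NHEM-hTERT immortalized melanocytes were exposed for 120 h to 315 approved anti-cancer drugs at 1 µM in duplicate. Luminescence was read with ATPlite 1step. Viability was normalised to vehicle controls and averaged over duplicates.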
With `C#CCC(Cc1cnc2nc(N)nc(N)c2n1)c1ccc(C(=O)N[C@@H](CCC(=O)O)C(=O)O)cc1` (some centres not stated) [Pralatrexate], the cell viability was 0.982 (inactive).

Regarding `CC1(COc2ccc3c(c2)ncn3-c2ccc3cccc(N4CCC(N)CC4)c3n2)COC1` [Crenolanib], the cell viability is 0.873 (inactive).

In the case of `CC(=O)O[C@H]1C(=O)[C@]2(C)[C@@H](O)C[C@H]3OC[C@@]3(OC(C)=O)[C@@H]2[C@@H](OC(=O)c2ccccc2)[C@]2(O)C[C@H](OC(=O)[C@H](O)[C@@H](NC(=O)c3ccccc3)c3ccccc3)C(C)=C1C2(C)C` [Paclitaxel], the cell viability was 0.569 (inactive).

Take `CC(O)(P(=O)([O-])O)P(=O)([O-])O.[Na+].[Na+]` [Sodium etidronate]: the cell viability was 0.984 (inactive).

For the compound `Nc1nc2[nH]nnc2c(=O)[nH]1` [8-Azaguanine], the cell viability is 1.08 (inactive).

Consider `N.N.O=C([O-])C[O-].[Pt+2]` [Nedaplatin], for which the cell viability was 1.08 (inactive).

Regarding `O=C(/C=C/c1cccc(S(=O)(=O)Nc2ccccc2)c1)NO` [Belinostat], the cell viability was 0.737 (inactive).

Consider `CN(C)C/C=C/C(=O)Nc1cc2c(Nc3ccc(F)c(Cl)c3)ncnc2cc1O[C@H]1CCOC1` [Afatinib], for which the cell viability is 1.01 (inactive).

In the case of `C=C[C@H]1[C@@H](O[C@@H]2O[C@H](CO)[C@@H](O)[C@H](O)[C@H]2O)OC=C2C(=O)OCC[C@]21O` [Swertiamarin], the cell viability is 0.942 (inactive).

Regarding `Cc1ccc(NC(=O)C2(c3ccc4c(c3)OC(F)(F)O4)CC2)nc1-c1cccc(C(=O)O)c1` [Lumacaftor], the cell viability is 0.997 (inactive).

For `Nc1[nH]c(=O)ncc1F` [Fluorocytosine], the cell viability is 1.04 (inactive).

On to `O=c1c(-c2ccc(O)cc2)coc2cc(O)cc(O)c12` [Genistein], for which the cell viability was 1.1 (inactive).

Consider `COc1ccc2cc1Oc1ccc(cc1)C[C@H]1c3cc(c(OC)cc3CCN1C)Oc1c(OC)c(OC)cc3c1[C@H](C2)N(C)CC3` [Tetrandrine], for which the cell viability is 1.25 (inactive).

In the case of `COc1ccc(/C=C\c2cc(OC)c(OC)c(OC)c2)cc1OP(=O)([O-])[O-].[Na+].[Na+]` [Fosbretabulin Disodium], the cell viability is 0.64 (inactive).

On to `COC(=O)/C=C/C(=O)OC` [Dimethyl fumarate], for which the cell viability was 1.33 (inactive).

For the compound `N#Cc1ccc(C(c2ccc(C#N)cc2)n2cncn2)cc1` [Letrozole], the cell viability was 1.03 (inactive).

For the compound `O=c1cc(O)c(Cl)c[nH]1` [Gimeracil], the cell viability is 0.996 (inactive).

Regarding `COC(=O)[C@]12CCC(C)(C)C[C@H]1[C@H]1C(=O)C=C3[C@@]4(C)C=C(C#N)C(=O)C(C)(C)[C@@H]4CC[C@@]3(C)[C@]1(C)CC2` [Bardoxolone Methyl], the cell viability was 0.0925 (active).

On to `Clc1ccc(C(c2ccccc2Cl)C(Cl)Cl)cc1` (configuration not stated) [Mitotan], for which the cell viability is 0.958 (inactive).

For the compound `CCOc1cc2ncc(C#N)c(Nc3ccc(OCc4ccccn4)c(Cl)c3)c2cc1NC(=O)/C=C/CN(C)C` [Neratinib], the cell viability was 0.732 (inactive).

For the compound `O=C1CCC(N2C(=O)c3ccccc3C2=O)C(=O)N1` (configuration not stated) [Thalidomide], the cell viability is 1.1 (inactive).

Turning to `CN(C)CCOc1ccc(/C(=C(/CCCl)c2ccccc2)c2ccccc2)cc1` [Toremifene], the cell viability was 0.904 (inactive).

On to `CC(C)NCC(O)COc1cccc2ccccc12.Cl` (configuration not stated) [Propranolol hydrochloride], for which the cell viability is 1.16 (inactive).

For `O=c1cc[nH]c(=O)[nH]1` [Uracil], the cell viability is 1.1 (inactive).

With `COc1ccc(C(Cl)=C(c2ccc(OC)cc2)c2ccc(OC)cc2)cc1` [Chlorotrianisene], the cell viability is 0.795 (inactive).

For the compound `CC(=O)O[C@]1(C(C)=O)CC[C@H]2[C@@H]3C=C(C)C4=CC(=O)CC[C@]4(C)[C@H]3CC[C@@]21C` [Megestrol acetate], the cell viability was 1.04 (inactive).

As for `COc1c2occc2cc2ccc(=O)oc12` [8-Methoxypsoralen], the cell viability is 1.09 (inactive).

With `CC/C(=C(\c1ccccc1)c1ccc(OCCN(C)C)cc1)c1ccccc1.O=C(O)CC(O)(CC(=O)O)C(=O)O` [Tamoxifen Z-isomer citrate], the cell viability was 0.977 (inactive).

For `CC1=C(CC(=O)O)c2cc(F)ccc2/C1=C\c1ccc(S(C)=O)cc1` (configuration not stated) [Sulindac], the cell viability was 0.963 (inactive).

Take `Oc1ccc(/C=C/c2cc(O)cc(O)c2)cc1` [Resveratrol]: the cell viability was 1 (inactive).

For `COc1cc([C@@H]2c3cc4c(cc3[C@@H](O[C@@H]3O[C@@H]5CO[C@@H](C)O[C@H]5[C@H](O)[C@H]3O)C3COC(=O)C32)OCO4)cc(OC)c1O` (some centres not stated) [Etoposide], the cell viability was 0.798 (inactive).

As for `CC(C)C[C@H](NC(=O)[C@H](Cc1ccccc1)NC(=O)c1cnccn1)B(O)O` [Bortezomib], the cell viability was 0.0282 (active).

With `CC(=O)c1c(C)c2cnc(Nc3ccc(N4CCNCC4)cn3)nc2n(C2CCCC2)c1=O.O=S(=O)(O)CCO` [Palbociclib Isethionate], the cell viability is 1.03 (inactive).

For the compound `COc1ccc([C@@H]2CC(=O)c3c(O)cc(O)cc3O2)cc1O` [Hesperetin], the cell viability was 0.971 (inactive).

As for `C=C(c1ccc(C(=O)O)cc1)c1cc2c(cc1C)C(C)(C)CCC2(C)C` [Bexarotene], the cell viability was 1.2 (inactive).

With `Nc1nc(Cl)nc2c1ncn2[C@H]1C[C@H](O)[C@@H](CO)O1` [Cladribine], the cell viability is 0.592 (inactive).

Turning to `CC(=O)O[C@]1(C(C)=O)CC[C@H]2[C@@H]3CCC4=CC(=O)CCC4=C3[C@@H](c3ccc(N(C)C)cc3)C[C@@]21C` [Ulipristal acetate], the cell viability was 0.967 (inactive).
